Several values for one entry are separate records, joined by “and”; a condition that tells them apart may be missing. Equal entries are not always repeated. Screen size: about 16,000 compounds; about 2,600 (16%) were called active. Not shown: some 20% with an inconclusive outcome. Calls follow the shape of the dose curve; as a rule, active = well fitted curve in the direction sought with a large enough effect; inconclusive = small, poorly fitted or top-dose-only effect, or effect the other way; inactive = no such curve, though single readings can be large or run the other way. Not all results are given here. Some compounds were tested as several samples or in several runs, with calls that do not always agree.
The compounds below were run against Cytochrome P450 2D6 (Homo sapiens) (UniProt P10635) (assay: Cytochrome panel assay with activity outcomes). Settings: recombinant CYP, pro-luciferin dealkylation, luminescence, p450-cyp2d6; series mostly up to 57.1 µM; activity, negative = inhibition: at the top concentration.
Sequence of Cytochrome P450 2D6 (Homo sapiens) (P10635 whole entry, looked up): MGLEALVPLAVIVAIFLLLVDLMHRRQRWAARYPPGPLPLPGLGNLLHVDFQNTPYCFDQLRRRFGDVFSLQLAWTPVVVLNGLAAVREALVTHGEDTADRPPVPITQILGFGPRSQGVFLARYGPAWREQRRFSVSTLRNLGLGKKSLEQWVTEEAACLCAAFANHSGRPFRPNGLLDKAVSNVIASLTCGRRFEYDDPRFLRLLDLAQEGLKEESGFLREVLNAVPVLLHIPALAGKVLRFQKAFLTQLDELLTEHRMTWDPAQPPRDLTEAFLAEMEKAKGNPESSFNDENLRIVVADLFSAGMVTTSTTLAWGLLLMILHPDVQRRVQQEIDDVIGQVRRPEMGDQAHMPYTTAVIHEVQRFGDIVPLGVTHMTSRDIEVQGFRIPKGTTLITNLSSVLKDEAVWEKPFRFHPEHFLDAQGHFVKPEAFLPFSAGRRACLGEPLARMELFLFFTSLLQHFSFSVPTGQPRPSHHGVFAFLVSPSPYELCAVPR
% is scaled to controls: 0 for no effect and ±100 for the full control effect.

SMILES | activity, negative = inhibition | AC50
O=C(O)CCC(=O)c1ccc2sc3ccccc3c2c1 | -3.63% [at 11.4 µM] (inactive) | –
COc1ccc(-n2c(CNC(=O)c3cc(OC)c(OC)c(OC)c3)n[nH]c2=S)cc1 | -2.75% (inactive) | –
CNc1cc(N2CCCCCC2)ccc1[N+](=O)[O-] | -8.75% (inactive) | –
CCOC(=S)NC(=O)c1sc2ccccc2c1Cl | -9.37% (inactive) | –
O=C1OCCC1Sc1nnnn1-c1ccccc1 (stereo unspecified) | -7% (inactive) | –
Cc1ccc(/C=C2\Sc3ccccc3C2=O)s1 | – | 15.8 µM (active)
C=CCn1c(SCC(=O)N2CC(=O)Nc3ccccc32)nc2scc(-c3ccccc3)c2c1=O | -13.4% (inactive) | –
C=CCn1cc(/C=N\NC(=O)c2cc3c(ccc4ccccc43)o2)c2ccccc21 | -19.7% (inactive) | –
CCC/C=C(\CCC)C(NC(=O)c1cccs1)c1ccc(C(F)(F)F)cc1 (stereo unspecified) | 4.02% (inactive) | –
Cc1cc(C)n(-c2ccc(C(=O)Nc3cc(C(F)(F)F)ccc3N3CCOCC3)cc2)n1 | -3.17% (inactive) | –
COc1nc(/C(N)=N/O)nc(N2CCCCC2)n1 | 0.0215% (inactive) | –
CC(C)(C)c1ccc(-c2c(C#N)c(N)nc3c2CCCC3)s1 | -10.7% (inactive) | –
Cc1nnc(NC(=O)CCC(=O)NCc2cccs2)s1 | -29.9% (inactive) | –
COc1ccc(C(=O)NC(=S)NC(C)(C)C)cc1Br | 3.67% (inactive) | –
CO[C@@H]1/C=C\CC(=O)N[C@@H](C)C(=O)OC[C@@H](OC)[C@H](C)CCCC(=O)OC[C@H]1C | 17% [at 11.4 µM] (inactive) | –
CN1CCN([C@@H](c2ccccc2)c2ccc(Cl)cc2)CC1 | – | 2 µM (active)
O=C(c1ccccc1)c1ccc(OCC(O)CN2CCN(Cc3ccccc3)CC2)cc1 (stereo unspecified) | – | 3.16 µM (active)
CCOC(=O)C1=C[C@@]2(CC)CCCN3CCc4c(n1c1ccccc41)[C@H]32 | – | 6.31 µM (active) and inactive
CCc1ccc(NC(=O)Cn2nc(C(F)(F)F)c3c2CCC3)cc1 | -27% (inactive) | –
CCCCn1nc2cc(C(=O)NCc3ccc(C(F)(F)F)cc3C(F)(F)F)ccc2c1OCC | -27.7% (inactive) | –
CCCCN1CCC(COC(=O)c2cc(Cl)c(N)c3c2OCCO3)CC1 | – | 1.26 µM (active)
CN(C)CCn1c(C(=O)O)cc2ccccc21 | 8.96% (inactive) | –
COc1ccc(/C=N/NC(=O)c2ccccc2)cc1CN1CCN(c2ccc(F)cc2)CC1 | – | 25.1 µM (active)

SMILES | activity, negative = inhibition | AC50
CN(c1ccc(C(=O)NCC2CCCO2)cc1)S(=O)(=O)c1ccccc1 (stereo unspecified) | -3.97% (inactive) | –
Clc1ccc(C(c2nnnn2C2CCCC2)N2CCN(Cc3ccncc3)CC2)cc1 (stereo unspecified) | – | 1.26 µM (active)
CCOC(=O)c1sc(N(Cc2ccccc2)C(=O)CN2C(=O)CN(C)C2=O)nc1C | -26% (inactive) | –
CCCCN1CCCC[C@H]1C(=O)Nc1c(C)cccc1C | – | 0.501 µM (active)
c1ccc(CCNc2ccccn2)nc1 | -8.12% [at 11.4 µM] (inactive) | –
O=C(CCN1CCN(c2ccccc2F)CC1)Nc1ccccc1F | – | 11.2 µM (active)
CCOC(=O)c1sc(NC(=O)CSc2n[nH]c(-c3ccc(Cl)cc3Cl)n2)c(C#N)c1C | – | 28.2 µM (active)
COc1ccccc1-c1nc(N(C)C)c2ccccc2n1 | – | 3.16 µM (active)
O=C1N/C(=C\c2ccc(N3CCOCC3)c(F)c2)C(=O)N1Cc1ccccc1 | 7.66% (inactive) | –
Cc1cc(C)c(-c2cc([C@H](C)O/N=C3/[C@H]4OC4[C@@H](O)[C@H]4[C@H]3CCn3c(=O)n(-c5ccccc5)c(=O)n34)on2)c(C)c1 (stereo partly specified) | -10.5% [at 11.4 µM] (inactive) | –
CCOC(=O)N1CCC(NC(=O)CSCc2cnn(-c3ccccc3)c2-n2cccc2)CC1 | -28.7% (inactive) | –
COc1ccc(NC(=O)N2CC3(CCN(C(=O)c4c(C)noc4C)CC3)C2)cc1 | -3.71% (inactive) | –
CNC(=O)NC(=O)CSc1nnc(-c2ccco2)n1Cc1ccccc1 | -9.65% (inactive) | –
O=C(c1ccc(Oc2ccc(C(F)(F)F)cn2)cc1)N1CCN(c2ccccc2)CC1 | 3.28% (inactive) | –
CN(CCO)Cc1ncccc1O | -1.69% [at 11.4 µM] (inactive) | –
Clc1ccccc1-c1cncnc1NCc1cccs1 | – | 10 µM (active)
Cc1cnc2cc(Cl)ccc2c1SCC(=O)O | 8.22% [at 11.4 µM] (inactive) | –
Cc1cccc(N2CCN(c3ccc(NC(=O)/C=C(/C(=O)O)c4ccccc4)cc3)CC2)c1 | 4.26% (inactive) | –
O=C(Nc1nccs1)c1sc2cc(Cl)ccc2c1Cl | -8.42% (inactive) | –
O=C(Cc1ccccc1)N/N=C/C=C/c1cccc([N+](=O)[O-])c1 | -14.8% (inactive) | –
O=C(Nc1c[nH]c(=O)[nH]c1=O)Oc1ccccc1 | -9.58% [at 11.4 µM] (inactive) | –
CC1(C)CCC=[N+]1[O-] | 2.61% (inactive) | –
CC1(C)S[C@@H]2[C@H](NC(=O)[C@@H](N)c3ccccc3)C(=O)N2[C@H]1C(=O)O[C@H]1OC(=O)c2ccccc21 | 0.075% [at 25.6 µM] (inactive) | –

SMILES | activity, negative = inhibition | AC50
O=C1c2ccccc2-c2ccc(N(Cc3ccc(Br)cc3)Cc3ccc(Br)cc3)cc21 | -1.8% [at 11.4 µM] (inactive) | –
CC(=O)COc1ccc2c(C)c(C)c(=O)oc2c1 | -13.3% (inactive) | –
CCC(=O)Nc1cccc(C(=O)/C=C/c2ccccc2)c1 | -16.4% (inactive) | –
N#CCCn1c(=O)c(-c2cc(F)cc(F)c2)nc2cnc(Nc3ccccc3)nc21 | 1.97% (inactive) | –
CCCCN(C)CCCNC(=O)CCn1nc(-c2ccccc2)ccc1=O | -27% (inactive) | –
O=C(O)c1cc2cc(OCc3ccccc3)ccc2[nH]1 | -1.31% (inactive) | –
O=C(O)c1ccccc1-c1ccccc1C(=O)Nc1ccc2c(c1)[nH]c(=O)c1ccccc12 | -5.23% [at 11.4 µM] (inactive) | –
CC(=O)NNC(=O)C(O)(c1ccccc1)c1ccccc1 | 4.64% (inactive) | –
O=C(Nc1ccccc1)N1CCSc2cc(Cl)ccc21 | -11.2% (inactive) | –
CCCC(=O)NNC(=O)CCC(=O)NCc1ccccc1 | 10.5% (inactive) | –
COC(=O)[C@@H]1CC[C@H](C)[C@@H](c2ccc(C)cc2)N1C(=O)c1ccc(/C=N\OC[C@@H]2O[C@H](c3ccccc3)C=C[C@@H]2Oc2ccc(OC)cc2)cc1 | 3.42% [at 11.4 µM] (inactive) | –
Cc1ccc(C2C(C=Nc3c(C)n(C)n(-c4ccccc4)c3=O)=C(c3ccccc3)Oc3ccccc32)cc1 (stereo unspecified) | 5.37% (inactive) | –
CC(=O)OC[C@@H]1O[C@H](C/C=N\O[C@@H](C)c2cn([C@H](CO)Cc3ccccc3)nn2)C=C[C@@H]1OC(C)=O | 6.63% [at 11.4 µM] (inactive) and -11.6% [at 11.4 µM] (inactive) | –
O=S(=O)(c1ccccc1)N1CCC2(CCCN(c3cccc(-c4ccccc4)c3)C2)CC1 | 1.98% (inactive) | –
COc1ccccc1CNc1cc(-c2cccc(C#N)c2)ncn1 | -3.17% (inactive) | –
Cc1cc(N)c2cc(NC(=O)Nc3ccc4nc(C)cc(N)c4c3)ccc2n1 | 7.45% [at 11.4 µM] (inactive) | –
Cc1cc2nc(-c3ccc(SCC(=O)N4CCc5ccccc54)nc3)[nH]c2cc1C | -4.65% (inactive) | –
CCCN(CC1CC1)c1nc(C)nc(Nc2c(Cl)cc(Cl)cc2Cl)c1Cl | – | 1.58 µM (active)
CC(C)C12CN3CC(C(C)C)(CN(C1)C3c1ccco1)C2=O (stereo unspecified) | -6.44% (inactive) | –
COc1ccc(OC)c2[nH]c(=O)c(CCNS(=O)(=O)c3ccccc3)cc12 | 7.03% (inactive) | –
CC(=O)OC[C@@H]1O[C@@H](O/N=C2/C[C@@H](O)[C@@H](O)[C@@H]3[C@@H]4C(=O)N(Cc5ccccc5)C(=O)[C@H]4CC[C@H]23)[C@H](OC(C)=O)[C@H](OC(C)=O)[C@@H]1OC(C)=O | – | 3.16 µM (active)
COc1ccc2c3c([nH]c2c1)[C@H]1C[C@@H]2[C@@H](C[C@@H](O)[C@H](OC)[C@H]2C(=O)O)CN1CC3 | 7.15% [at 11.4 µM] (inactive) | –
Cn1cc(-c2nc3cncnc3n(Cc3ccccc3Cl)c2=O)c2ccccc21 | 0.741% (inactive) | –

SMILES | activity, negative = inhibition | AC50
COc1cccc(N2CCN(C(=S)Nc3cccc(C)c3)CC2)c1 | -10.1% (inactive) | –
CN(C)Cc1ccccc1-c1nc(N(C)Cc2ccco2)c2ccccc2n1 | – | 0.794 µM (active)
COC(=O)C/C=C\[C@@H](C)[C@@H](/C=N\O[C@@H](C)CN1CCCCc2nc(C)c(C)cc21)NS(=O)(=O)c1ccc(C)cc1 | 2.33% [at 11.4 µM] (inactive) | –
Cn1c(=O)cc(SCC(=O)NCCCN2CCOCC2)c2ccc(Cl)cc21 | -24% (inactive) | –
CC(=O)OC[C@@H]1O[C@@H](O/N=C2/C[C@@H](O)[C@@H](O)[C@@H]3[C@@H]4C(=O)N(C(C)(C)C)C(=O)[C@H]4CC[C@@H]23)[C@H](OC(C)=O)[C@H](OC(C)=O)[C@@H]1OC(C)=O | -13.3% [at 11.4 µM] (inactive) | –
CCn1c(=O)c2c(nc3n2CCS3)n(C)c1=O | 4.82% (inactive) | –
O=C(Nc1ccc(Cl)cc1)OCc1cc(-c2ccccc2Cl)on1 | -1.65% (inactive) | –
COc1ccc(CNC(=O)c2csc(Cc3ccc(Cl)cc3)n2)cc1 | – | 14.1 µM (active)
Cc1cnc(CNc2nc(-c3cccnc3)nc3ccccc23)cn1 | -9.02% (inactive) | –
O=C(/C=C/c1ccc(Cl)cc1)NCCN1CCOCC1 | -7.23% (inactive) | –
CC(C)CO/N=C1/[C@H]2O[C@@H]2[C@@H](O)[C@H]2[C@H]1CCn1c(=O)n(-c3ccccc3)c(=O)n12 | 12.6% [at 11.4 µM] (inactive) | –
O=C(O)/C(Cc1ccc([N+](=O)[O-])cc1)=N/O | 6.05% [at 11.4 µM] (inactive) | –
CCCCSc1ccc2nc(-c3ccc(C#N)cc3)cn2c1 | -24.5% (inactive) | –
CN(C)c1oc(-c2ccccc2)nc1C#N | -12.9% (inactive) | –
Cc1nn(Cc2c(Cl)cccc2Cl)c(C)c1NC(=O)c1cnn2c(C(F)F)cc(-c3ccccc3)nc12 | -9.88% (inactive) | –
Cc1ccc(C)c(NC(=O)c2ncn[nH]2)c1 | 8.78% (inactive) | –
CC(C)C(=O)C(C)(C)CCc1ccccn1 | 8.85% [at 11.4 µM] (inactive) | –
CCCn1nc2cc(C(=O)NCc3ccc(C)cc3)ccc2c1OC | -3.19% (inactive) | –
C/C(=N\NC(=O)c1[nH]c2c([N+](=O)[O-])cc(C)cc2c1-c1ccccc1)c1cccnc1 | -15.9% (inactive) | –
CC(C)[C@@H](OCc1ccccc1)[C@H](C)/C=N\OC[C@@H](O)[C@@H]1O[C@@H]2OC(C)(C)O[C@@H]2[C@H]1O | 15.3% [at 11.4 µM] (inactive) | –
CC(=O)Nc1ccc(N2C(=O)CSC2c2c(F)cccc2Cl)cc1 (stereo unspecified) | -25.8% (inactive) | –
N#C/C(=C\Nc1ccccn1)C(=O)C1CC1 | 5.79% [at 11.4 µM] (inactive) | –
